In PubChem BioAssay AID1159580 (chemical genetic matrix, 2015):
Values joined by “and” are separate entries in the source; they are usually repeats but may differ in a detail not shown here. Identical values can stand only once. Among all 5,500 compounds or so, about 2,000 (36%) were called active. Not shown: some 18% with an inconclusive outcome. Rule as the data show it: active = normalized growth mostly below about 0.91 (no sharp cut-off); inconclusive = no clear call, values can overlap the other calls; inactive = mostly above about 0.92. Some of the results follow.

Test: chemical genetic growth profiling, strain panel (AID 1159580);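 also: tested at 20 µM; growth read once vehicle control cultures reached saturation at 30 °C; 1 = growth at the plate median or of vehicle wells; lower values mean less growth of the strain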
Settings: S. cerevisiae deletion strains, growth OD

Measured: normalized growth

CCCCN1CCCCC1C(=O)Nc1c(C)cccc1C (configuration not stated)
inactive: locus YAL013W, strain DEP1, stronger effect = lower value 1.02 | locus YAL021C, strain ccr4, stronger effect = lower value 0.992 | locus YAL026C, strain drs2, stronger effect = lower value 1.01 | locus YAL030W, strain snc1, stronger effect = lower value 0.991 | locus YBL061C, strain skt5, stronger effect = lower value 0.992 | locus YBR009C, strain hhf1, stronger effect = lower value 0.976 | locus YBR021W, strain FUR4, stronger effect = lower value 1.01 | locus YBR023C, strain chs3, stronger effect = lower value 0.977 | locus YBR171W, strain sec66, stronger effect = lower value 0.991 | locus YBR229C, strain ROT2, stronger effect = lower value 1.02 | locus YBR231C, strain swc5, stronger effect = lower value 0.995 | locus YBR279W, strain paf1, stronger effect = lower value 0.994 | locus YCL011C, strain gbp2, stronger effect = lower value 0.986 | locus YCL016C, strain dcc1, stronger effect = lower value 1 | locus YCL029C, strain bik1, stronger effect = lower value 0.986 | locus YCL061C, strain MRC1, stronger effect = lower value 0.981 | locus YCL069W, strain vba3, stronger effect = lower value 0.99 | locus YCR088W, strain abp1, stronger effect = lower value 0.986 | locus YDL005C, strain med2, stronger effect = lower value 0.984 | locus YDL035C, strain GPR1, stronger effect = lower value 1.03 | locus YDL040C, strain nat1, stronger effect = lower value 1 | locus YDL074C, strain BRE1, stronger effect = lower value 1.01 | locus YDL101C, strain DUN1, stronger effect = lower value 1.01 | locus YDL134C, strain PPH21, stronger effect = lower value 1.01 | locus YDL185W, strain tfp1, stronger effect = lower value 0.995 | locus YDL192W, strain arf1, stronger effect = lower value 1 | locus YDR001C, strain nth1, stronger effect = lower value 0.978 | locus YDR069C, strain doa4, stronger effect = lower value 0.972 | locus YDR101C, strain arx1, stronger effect = lower value 1 | locus YDR137W, strain rgp1, stronger effect = lower value 0.965 | locus YDR150W, strain NUM1, stronger effect = lower value 1.02 | locus YDR159W, strain sac3, stronger effect = lower value 0.984 | locus YDR162C, strain NBP2, stronger effect = lower value 1.02 | locus YDR195W, strain ref2 0.967 | locus YDR297W, strain sur2, stronger effect = lower value 0.986 | locus YDR318W, strain mcm21, stronger effect = lower value 0.995 | locus YDR334W, strain swr1, stronger effect = lower value 0.969 | locus YDR335W, strain msn5, stronger effect = lower value 0.987 | locus YDR388W, stronger effect = lower value 0.986 | locus YDR392W, strain spt3, stronger effect = lower value 0.991 | locus YDR502C, strain sam2, stronger effect = lower value 1 | locus YEL003W, strain gim4, stronger effect = lower value 0.983 | locus YEL037C, strain rad23, stronger effect = lower value 0.993 | locus YEL061C, strain CIN8 (second series), stronger effect = lower value 0.973 | locus YEL061C, strain CIN8, stronger effect = lower value 1.01 | locus YER015W, strain faa2, stronger effect = lower value 0.992 | locus YER016W, strain bim1, stronger effect = lower value 0.987 | locus YER110C, stronger effect = lower value 0.995 | locus YER111C, strain swi4, stronger effect = lower value 1.01 | locus YER155C, strain BEM2 (second series), stronger effect = lower value 0.997 | locus YER155C, strain BEM2, stronger effect = lower value 1 | locus YER167W, strain BCK2, stronger effect = lower value 1.03 | locus YFR010W, strain ubp6, stronger effect = lower value 0.974 | locus YGL078C, strain dbp3, stronger effect = lower value 0.996 | locus YGL086W, strain mad1, stronger effect = lower value 1.01 | locus YGL167C, strain pmr1, stronger effect = lower value 0.992 | locus YGL173C, strain kem1, stronger effect = lower value 1.01 | locus YGL227W, strain vid30, stronger effect = lower value 0.973 | locus YGL240W, strain doc1, stronger effect = lower value 0.98 | locus YGL248W, strain PDE1, stronger effect = lower value 1.02 | locus YGL253W, strain hxk2, stronger effect = lower value 0.994 | locus YGR078C, strain PAC10, stronger effect = lower value 1.01 | locus YGR135W, strain pre9, stronger effect = lower value 0.997 | locus YGR229C, strain SMI1, stronger effect = lower value 1.01 | locus YGR252W, strain gcn5, stronger effect = lower value 1.06 | locus YHR013C, strain ard1, stronger effect = lower value 0.988 | locus YHR027C, strain rpn1, stronger effect = lower value 0.99 | locus YHR030C, strain SLT2, stronger effect = lower value 1.01 and 0.987 | locus YHR079C, strain IRE1 (second series), stronger effect = lower value 0.99 | locus YHR079C, strain IRE1, stronger effect = lower value 0.975 | locus YHR094C, strain hxt1, stronger effect = lower value 0.997 | locus YHR129C, strain ARP1, stronger effect = lower value 1.01 | locus YHR142W, strain chs7, stronger effect = lower value 0.999 | locus YHR200W, strain rpn10, stronger effect = lower value 0.986 | locus YIL066C, strain RNR3, stronger effect = lower value 1.01 | locus YIL073C, strain SPO22, stronger effect = lower value 0.989 | locus YIL125W, strain kgd1, stronger effect = lower value 0.997 | locus YIR030C, strain dcg1, stronger effect = lower value 0.992 | locus YJL092W, strain hpr5, stronger effect = lower value 0.969 | locus YJL095W, strain BCK1 (second series), stronger effect = lower value 0.995 | locus YJL095W, strain BCK1, stronger effect = lower value 1 and 0.971 | locus YJL115W, strain asf1, stronger effect = lower value 0.998 | locus YJL129C, strain trk1, stronger effect = lower value 0.966 | locus YJL134W, strain LCB3, stronger effect = lower value 1.01 | locus YJL154C, strain vps35, stronger effect = lower value 0.991 | locus YJL164C, strain tpk1, stronger effect = lower value 0.978 | locus YJL166W, strain qcr8, stronger effect = lower value 0.994 | locus YJL168C, strain set2, stronger effect = lower value 0.99 | locus YJL187C, strain SWE1 (second series), stronger effect = lower value 1.01 | locus YJL187C, strain SWE1, stronger effect = lower value 0.99 | locus YJR043C, strain POL32, stronger effect = lower value 1.01 | locus YJR066W, strain TOR1, stronger effect = lower value 0.957
